Data taken from PubChem BioAssay AID1159580 (chemical genetic matrix, 2015).
The whole screen tested about 5,500 compounds, of which about 2,000 (36%) were called active. Roughly 18% stayed inconclusive and do not appear here. The list shows a part of the results. Unmarked numbers belong to inactive results. Rule as the data show it: active = normalized growth mostly below about 0.91 (no sharp cut-off); inconclusive = no clear call, values can overlap the other calls; inactive = mostly above about 0.92.

Test: chemical genetic growth profiling, strain panel (AID 1159580);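 also: tested at 20 µM; growth read once vehicle control cultures reached saturation at 30 °C; 1 = growth at the plate median or of vehicle wells; lower values mean less growth of the strain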
Details: S. cerevisiae deletion strains, growth OD
[1] = locus YAL013W, strain DEP1, stronger effect = lower value
[2] = locus YBR229C, strain ROT2, stronger effect = lower value
[3] = locus YDL101C, strain DUN1, stronger effect = lower value
[4] = locus YDR150W, strain NUM1, stronger effect = lower value
[5] = locus YEL061C, strain CIN8, stronger effect = lower value
[6] = locus YGR078C, strain PAC10, stronger effect = lower value
[7] = locus YGR229C, strain SMI1, stronger effect = lower value
[8] = locus YHR030C, strain SLT2, stronger effect = lower value
[9] = locus YHR087W, strain rtc3, stronger effect = lower value
[10] = locus YJL187C, strain SWE1, stronger effect = lower value
[11] = locus YJR043C, strain POL32, stronger effect = lower value
[12] = locus YJR075W, strain HOC1, stronger effect = lower value
[13] = locus YKL190W, strain CNB1, stronger effect = lower value
[14] = locus YLR039C, strain RIC1, stronger effect = lower value
[15] = locus YLR058C, strain SHM2 (second series), stronger effect = lower value
[16] = locus YLR085C, strain ARP6, stronger effect = lower value
[17] = locus YLR262C, strain YPT6, stronger effect = lower value
[18] = locus YML094W, strain GIM5, stronger effect = lower value
[19] = locus YMR219W, strain ESC1, stronger effect = lower value
[20] = locus YMR263W, strain SAP30, stronger effect = lower value
[21] = locus YNL153C, strain GIM3, stronger effect = lower value
[22] = locus YNL298W, strain CLA4 (second series), stronger effect = lower value
[23] = locus YNL322C, strain KRE1, stronger effect = lower value
[24] = locus YNR030W, strain Alg12, stronger effect = lower value
[25] = locus YPL055C, strain LGE1, stronger effect = lower value
[26] = locus YPL241C, strain CIN2, stronger effect = lower value
[27] = locus YPR135W, strain CTF4, stronger effect = lower value
[28] = locus YMR307W, strain GAS1, stronger effect = lower value

## O=c1[nH]c2cccnc2[nH]c1=O
[1]
  normalized growth: 0.999
[2]
  normalized growth: 1.02
[3]
  normalized growth: 1.01
[4]
  normalized growth: 0.995
[5]
  normalized growth: 1
[6]
  normalized growth: 1.01
[7]
  normalized growth: 0.997
[8]
  normalized growth: 1.03
[9]
  normalized growth: 1
[10]
  normalized growth: 0.992
[11]
  normalized growth: 1.01
[12]
  normalized growth: 0.969
[13]
  normalized growth: 0.995
[14]
  normalized growth: 1
[15]
  normalized growth: 1
[16]
  normalized growth: 1.01
[17]
  normalized growth: 0.979
[18]
  normalized growth: 1.02
[19]
  normalized growth: 1.03
[20]
  normalized growth: 1.01
[21]
  normalized growth: 1.04
[22]
  normalized growth: 1.04
[23]
  normalized growth: 0.998
[24]
  normalized growth: 1.01
[25]
  normalized growth: 0.965
[26]
  normalized growth: 1.01
[27]
  normalized growth: 1.06

## O=c1[nH]c2ccccc2c2ccccc12
Locus YAL040C, strain CLN3, stronger effect = lower value
  normalized growth: 1.04
Locus YCL061C, strain MRC1 (second series), stronger effect = lower value
  normalized growth: 1
[4]
  normalized growth: 0.983
Locus YDR363W, strain ESC2, stronger effect = lower value
  normalized growth: 1.01
Locus YER002W, strain NOP16, stronger effect = lower value
  normalized growth: 0.987
[28]
  normalized growth: 0.979
[21]
  normalized growth: 0.779 (active)
Locus YNL175C, strain NOP13, stronger effect = lower value
  normalized growth: 0.975
Locus YNL197C, strain WHI3, stronger effect = lower value
  normalized growth: 0.967
Locus YNL224C, strain SQS1, stronger effect = lower value
  normalized growth: 1.01
[23]
  normalized growth: 0.983
Locus YOR083W, strain WHI5 (second series), stronger effect = lower value
  normalized growth: 0.945

## CCCCCCCc1c(O)c2ccccc2[nH]c1=O
[1]
  normalized growth: 1.01
[2]
  normalized growth: 0.998
Locus YCL061C, strain MRC1, stronger effect = lower value
  normalized growth: 1.01
[3]
  normalized growth: 1
[4]
  normalized growth: 0.962
[5]
  normalized growth: 1.01
[6]
  normalized growth: 1
[7]
  normalized growth: 1.01
[8]
  normalized growth: 0.989
[9]
  normalized growth: 1
[10]
  normalized growth: 1
[11]
  normalized growth: 1
[12]
  normalized growth: 1
[13]
  normalized growth: 1.01
[14]
  normalized growth: 1.01
[15]
  normalized growth: 1.01
[16]
  normalized growth: 1.01
[17]
  normalized growth: 1.02
[18]
  normalized growth: 1.01
[19]
  normalized growth: 1.02
[20]
  normalized growth: 1.01
[28]
  normalized growth: 0.961
Locus YNL128W, strain TEP1, stronger effect = lower value
  normalized growth: 1.01
[21]
  normalized growth: 1.01
[22]
  normalized growth: 1.03
[23]
  normalized growth: 0.997
[24]
  normalized growth: 1.02
[25]
  normalized growth: 1.02
[26]
  normalized growth: 1.02
[27]
  normalized growth: 1.07
